Assay outcomes as filed in PubChem BioAssay.
KB-V1 MDR tox – kills drug-selected multidrug resistant KB-V1 cells. AID 1347076. hit rate 3.4% among 400,000. Potency, µM (series often up to 46.1 µM), usual class: cytotoxic. KB-V1 MDR cells viability, CellTiter-Glo, 72 h; also: nearly all actives have a fitted effect of over 60% in size
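Compound-treated KB-V1 multidrug-resistant cells, 72 h, 37 degrees C; viability by CellTiter-Glo. Fitted qHTS curves give the values.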
HT1080NT lethal – kills 2HG-producing HT-1080-NT fibrosarcoma cells | HT-1080-NT fibrosarcoma viability, CellTiter-Glo ATP luminescence, 48 h | Potency, µM (titrated, usually from 46.1 µM), hits mostly cytotoxic | hit rate 1.6% among 360,000;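 also: NT is the 2HG producing partner of a matched IDH1 knockdown line; nearly all actives have a fitted effect of over 55% in size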
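Toxicity toward the 2HG-producing NT line was scored as %Activity, normalised to DMSO and no-cell wells, from CellTiter-Glo luminescence after 48 hours' treatment.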
ATXN viability – viability counter-screen for ATXN expression inhibitors. Potency, µM (titrated, usually from 56.7 µM), hits mostly cytotoxic. hit rate 0.49% among 400,000. S2 cells (HEK-293 line with an ATXN2-luciferase reporter) viability, CellTiter-Fluor protease fluorescence, 24 h; also: nearly all actives have a fitted effect of over 40% in size
ATXN2 expr inh – inhibitors of ATXN2 expression | HEK-293 ATXN2-luciferase reporter, luminescence, 24 h | hit rate 0.72% among 360,000 | Potency, µM (series often up to 57 µM), usual class: inhibitors | AID 1745845; also: nearly all actives have a fitted effect of over 55% in size
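ATXN2-luciferase reporter cells (luciferase flanked by upstream and downstream ATXN2 gene portions) were treated 24 h at 37 °C with compounds at up to 57 uM. SteadyGlo luminescence gave expression; GF-AFC fluorescence gave viability.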
KB-3-1 cytotox – kills parental KB-3-1 adenocarcinoma cells | KB-3-1 viability, CellTiter-Glo ATP luminescence, 72 h | Potency, µM (titrated, usually from 46.1 µM), actives largely listed as cytotoxic | hit rate 1.4% among 400,000; also: nearly all actives have a fitted effect of over 60% in size
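Screening of KB-3-1 cells (DMEM, 10% FBS, phenol-red free) ran from lowest to highest compound concentration; after 72 h at 37 °C viability was read luminescently and curves fitted.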
HT1080 IDH1KD tx – kills HT-1080 cells with IDH1 knockdown. hit rate 2% among 360,000. HT-1080 IDH1 knockdown viability, ATP luminescence, 48 h. Potency, µM (highest dose often 46.1 µM), usual class: cytotoxic. AID 686971
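IDH1KD HT-1080 cells, 750/well, RPMI + 5% FBS; compound pinned after 2 h settling; 48 h, 37 °C; CellTiter-Glo luminescence; % activity normalised to DMSO and no-cell wells; curves fitted, classed by r2 and efficacy.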
Hits are given with their value; 0 = inactive; ? = inconclusive; - = not tested or not shown; ! = not confirmed by another sample. Compounds with a hit are over-represented: about 6.2% of the library has one in this group of screens. Calls follow the shape of the dose curve; as a rule, active = well fitted curve in the direction sought with a large enough effect; inconclusive = small, poorly fitted or top-dose-only effect, or another doubt; inactive = no such curve, though single readings can be large; an effect the other way counts as inactive or inconclusive.

SMILES	KB-V1 MDR tox	HT1080NT lethal	ATXN viability	ATXN2 expr inh	KB-3-1 cytotox	HT1080 IDH1KD tx
COc1ccc(OC(=O)c2cccc(S(=O)(=O)N3CC(C)OC(C)C3)c2)cc1 (centres undefined)	0	0	?	0	0	0
COc1ccc(-n2nc3ccc(NC(=O)c4c(OC)cccc4OC)cc3n2)cc1	0	-	0	0	0	-
Cc1ccccc1-c1cccc(CN2CCN(C)C(CCO)C2)c1 (centres undefined)	0	0	0	0	0	0
CCC1CSC(Nc2ccc(C(=O)/C=C/c3ccc(OC)c(OC)c3)cc2)=N1 (centres undefined)	2.9µM	?	-	?	?	?
Cc1c(Cl)cccc1N/C(SCC(=O)N1CCCCCC1)=C(/C#N)c1nc2ccccc2s1	15µM	0	-	?	21µM	0
CCCCN(CCCC)S(=O)(=O)c1ccc(C(=O)Nc2sc3c(c2C(N)=O)CCN(CC)C3)cc1	0	-	-	0	0	-
COc1ccc(-c2cc3nc(-c4ccccc4)cc(N4CCCC(O)C4)n3n2)cc1 (centres undefined)	0	?	0	-	0	20.6µM
COCCn1c(C)cc(C(=O)CSc2nc3ccccc3c(=O)n2Cc2ccco2)c1C	0.65µM	0	0	0	?	0
C(=Cc1c[nH]c2ccccc12)c1ccc2ccccc2n1	0	16.4µM	-	0	0	23.1µM
C=C(C)Cn1c2ccc(NC(=O)CCc3cccnc3)cc2c(=O)n1C	0	0	0	0	0	0
C=CCN1C(=O)C(CC(=O)Nc2ccc(OC)cc2)N(Cc2ccco2)C1=S (centres undefined)	21µM	0	0	0	0	0
CC12c3ccccc3C(c3ccccc31)C1C(=O)N(c3cccnc3)C(=O)C12 (centres undefined)	14.6µM	0	0	0	0	0
O=C1CCCc2nc(N3CCc4ccccc43)ncc21	0	0	0	0	0	0
COc1ccccc1CNC(=O)CCC1N=C2c3ccccc3N=C(SCC(=O)Nc3ccc(F)cc3)N2C1=O (centres undefined)	0	-	-	-	0	-
O=C(NNc1nc2ccc(Cl)cc2s1)c1cc(-c2cccs2)nc2ccccc12	?	?	?	31.6µM	?	?
CCc1ccccc1NNC(=O)c1snnc1C	0	12µM	0	0	0	?
Cc1ccc(C(=O)COC(=O)c2cccc(NC(=O)c3ccc(Cl)cc3Cl)c2)cc1	?	-	-	?	0	-
O=C(CSc1ccsc1[N+](=O)[O-])NCc1ccccc1	?	0	0	0	5.8µM	0
COc1ccc(-n2nnc(-c3nsc(NC(=O)c4cccc(C)c4)n3)c2C)cc1OC	0	-	0	0	0	-
Nc1nc(N)c(N=O)c(OCC2CCCCC2)n1	?	?	?	0	0	18µM
Cc1ncc(CO)c2c1Oc1nc(-c3ccccc3F)nc(SCC(=O)N(C)c3ccccc3)c1C2	?	?	18µM	?	0	21µM
COc1cc(CNC(C)(C)CO)cc(Br)c1OCc1ccc(Cl)cc1	23.1µM	?	0	0	?	?
CC(=O)N(C)C1=C(N2CCOCC2)C(=O)c2ccccc2C1=O	12µM	1.6µM	3.5µM	1.4µM	1.2µM	0.89µM
Cn1cc(C(=O)c2ccc(Cl)cc2)cc1-c1nc2ccccc2n1C	13µM	?	?	?	0	?
CC(=O)[C@H]1CC[C@@H](c2ccccc2)N(S(=O)(=O)c2ccc(C)cc2)C1	?	0	-	-	0	0
SMILES	KB-V1 MDR tox	HT1080NT lethal	ATXN viability	ATXN2 expr inh	KB-3-1 cytotox	HT1080 IDH1KD tx
Cc1nnc(N2CCCC(C(=O)NCc3ccc(OC(C)C)cc3)C2)c2nn(-c3ccccc3)c(C)c12 (centres undefined)	0	?	16µM	?	0	?
Cc1ccc(Nc2c(-c3ccccn3)nc3cccc(C)n23)cc1	6.5µM	12µM	?	6.3µM	5.2µM	7.3µM
O=C1c2ccccc2C(=O)N1CCSc1ncn[nH]1	0	0	0	0	0	0
COc1ccc(N(CC(=O)NC2CCCC2)C(=O)Cn2nnc(-c3ccc(C)o3)n2)cc1	?	0	0	0	0	0
CN1CCN(C(=O)c2cc3c(c(-c4cccc(-c5cccnc5)c4)n2)[C@@H](CCO)N(C(=O)CC2CC2)C3)CC1	0	0	0	0	0	0
CC1CCN(C(=O)c2c(NC(=O)c3ccccc3Cl)sc3c2CCC(C(C)(C)C)C3)CC1 (centres undefined)	0	-	0	0	0	-
COC(=O)C1C(c2ccccc2)C(C(=O)OCc2ccco2)C1c1ccccc1 (centres undefined)	13µM	0	0	0	?	0
Cc1ccc(Cn2c(C(=O)O)c(CNC3CCCC3)c3ccc(C)cc32)cc1	?	-	?	0	0	-
COC(=O)c1sccc1-c1ccc(C(=O)Nc2cccnc2)o1	5.8µM	0	0	0	0	0
CC(C)[C@H](NC(=O)OC(C)(C)C)c1cc(C(=O)N(C)CCN(C)C)c(N)s1	0	0	-	-	0	0
Cc1cc(NS(=O)(=O)c2ccc(NC(=S)NC(=O)c3ccc(C(C)(C)C)cc3)cc2)no1	23.1µM	0	0	0	0	0
Cc1cc(NC(=O)c2ccc(S(=O)(=O)N3CCc4ccccc43)cc2)no1	0	0	0	0	0	0
COc1ccc2[nH]cc(C(=O)CCl)c2c1	?	5.8µM	15.8µM	?	11.6µM	7.31µM
COc1ccc(NC(=O)CSc2nc(C)c3c(c2C#N)CCCC3)cc1	4.6µM	0	0	0	0	0
CC(=O)Oc1ccccc1C(=O)C=Cc1cccc([N+](=O)[O-])c1	5.8µM	?	-	?	15µM	16µM
COc1cc([C@@H]2c3cc4c(cc3[C@@H](O[C@@H]3O[C@@H]5CO[C@@H](C)O[C@H]5[C@H](O)[C@H]3O)[C@H]3COC(=O)[C@H]23)OCO4)cc(OC)c1O	0	0	?	1.12µM	16.4µM	?
CCC(C)Sc1cc(-c2nc3ccc(Cl)cn3c2NC2CCCCC2)ccc1OC (centres undefined)	10µM!	0	0	0	?	0
COc1ccccc1N(C)S(=O)(=O)c1ccc(C(=O)NCC(C)C)cc1	23µM	0	0	0	0	0
CCOC(=O)C1(Cc2cccc(F)c2)CCN(Cc2cn(CC)nc2C)CC1	?	0	-	0	0	0
Nc1c(C(=O)NCc2ccco2)nnn1Cc1ccccc1	0	0	0	0	0	0
COc1cc(-c2cc(C)c3cccc(OC)c3n2)cc2c1OCCN(C(=O)CC1NC(=O)c3ccccc31)C2 (centres undefined)	-	-	0	-	-	-
O=C(C[n+]1cccc2ccccc21)c1ccc(NC(=O)c2ccccc2)cc1	0	0	0	0	0	0
CCN(Cc1ccccc1)C(c1ccc(C(F)(F)F)cc1)c1nnnn1C(C)(C)C (centres undefined)	20.6µM	0	0	?	16.4µM	0
COc1ccc(CN(CCCN2CCOCC2)C(=O)Nc2ccccc2)cc1OC	7.3µM	0	0	0	0	0
